Experimental data published in PubChem BioAssay (NCATS).
Where “and” joins values, the source holds several entries; their conditions need not be identical. Identical values can stand only once. Records with an inconclusive call do not appear. Calls of active or inactive are those of the source. Calls follow the shape of the dose curve; as a rule, active = well fitted curve in the direction sought with a large enough effect; inconclusive = small, poorly fitted or top-dose-only effect, or another doubt; inactive = no such curve, though single readings can be large; an effect the other way counts as inactive or inconclusive.

Experiments:
HEK293 = test: Cytotoxic Profiling of Annotated Libraries Using Quantitative High-Throughput Screening (AID 1296008); settings: Five cell lines viability, CellTiter-Glo ATP luminescence, 48-72 h; max response: active compounds read low; also: nearly all actives have a fitted effect of over 60% in size
Summary of the method: (§1)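 Cells exposed to compounds for 48 or 72 hr at 37 degrees Celsius. Viability read as ATP-coupled luminescence with CellTiter-Glo after 10 min at room temperature.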

HaCat [1] = test: as above; settings: Five cell lines viability, CellTiter-Glo ATP luminescence, 48-72 h; max response: active compounds read low
Summary of the method: as §1

KB-3-1 = test: as above; settings: Five cell lines viability, CellTiter-Glo ATP luminescence, 48-72 h; max response: active compounds read low
Summary of the method: as §1

NIH3T3 [2] = test: as above; settings: Five cell lines viability, CellTiter-Glo ATP luminescence, 48-72 h; max response: active compounds read low
Summary of the method: as §1

MKL-2 = test: qHTS assay to identify novel small-molecules to repurpose for Merkel cell carcinoma treatment (AID 1296009); settings: MCC and control cell lines, CellTiter-Glo viability, 72 h; series mostly up to 46 µM; also: nearly all actives have a fitted effect of over 60% in size
Summary of the method: (§2)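 Dose-response viability screen; 72 hr exposure at 37 degree celsius; CellTiter-Glo added, 10 min room temperature, luminescence read; RLUs scaled between no-cell and DMSO wells.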

UISO = test: as above; settings: MCC and control cell lines, CellTiter-Glo viability, 72 h; series mostly up to 46 µM
Summary of the method: as §2

HACAT [3] = test: as above; settings: MCC and control cell lines, CellTiter-Glo viability, 72 h; at 44.8 µM (top of the series) unless noted
Summary of the method: as §2

HEK293T [4] = test: as above; settings: MCC and control cell lines, CellTiter-Glo viability, 72 h; at 44.8 µM (top of the series)
Summary of the method: as §2

MCC-13 = test: as above; settings: MCC and control cell lines, CellTiter-Glo viability, 72 h; series mostly up to 46 µM
Summary of the method: as §2

MCC-26 = test: as above; settings: MCC and control cell lines, CellTiter-Glo viability, 72 h; series mostly up to 46 µM
Summary of the method: as §2

MKL-1 = test: as above; settings: MCC and control cell lines, CellTiter-Glo viability, 72 h; series mostly up to 46 µM
Summary of the method: as §2

NIH3T3 [5] = test: as above; settings: MCC and control cell lines, CellTiter-Glo viability, 72 h; at 44.8 µM (top of the series) unless noted
Summary of the method: as §2

WaGa = test: as above; settings: MCC and control cell lines, CellTiter-Glo viability, 72 h; series mostly up to 46 µM
Summary of the method: as §2

C33A = test: Primary qHTS to identify gynecologic anti-cancer compounds using libraries of approved drugs and bioactive compounds (AID 1345084); settings: Gynecologic cancer cell panel viability, ATPlite luminescence, 48 h; series mostly up to 57.5 µM; also: nearly all actives have a fitted effect of over 55% in size
Summary of the method: (§3)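 Five-point cytotoxicity, 48 h drug exposure at 37 C, 5% CO2, on cells seeded 16 h beforehand. ATP content read by ATPlite luminescence.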

CASKI = test: as above; settings: Gynecologic cancer cell panel viability, ATPlite luminescence, 48 h; series mostly up to 57.5 µM
Summary of the method: as §3

Es-2 = test: as above; settings: Gynecologic cancer cell panel viability, ATPlite luminescence, 48 h; series mostly up to 57.5 µM
Summary of the method: as §3

HeLa = test: as above; settings: Gynecologic cancer cell panel viability, ATPlite luminescence, 48 h; series mostly up to 57.5 µM
Summary of the method: as §3

Hek293T [6] = test: as above; settings: Gynecologic cancer cell panel viability, ATPlite luminescence, 48 h, control line for the selectivity index; series mostly up to 57.5 µM
Summary of the method: as §3

JEG-3 = test: as above; settings: Gynecologic cancer cell panel viability, ATPlite luminescence, 48 h; series mostly up to 57.5 µM
Summary of the method: as §3

CAOV3 = test: as above; settings: Gynecologic cancer cell panel viability, ATPlite luminescence, 48 h; series mostly up to 57.5 µM
Summary of the method: as §3
% is scaled to controls: 0 for no effect and ±100 for the full control effect; potency is read from the fitted curve at half-maximal effect.

CO[C@@H](C(=O)N1Cc2[nH]nc(NC(=O)c3ccc(N4CCN(C)CC4)cc3)c2C1)c1ccccc1
inactive: Potency (MKL-2) | Potency (UISO)
active: Potency (HEK293) 4.18 µM | Potency (HaCat [1]) 2.35 µM | Potency (KB-3-1) 11.8 µM | Potency (NIH3T3 [2]) 14.8 µM

COc1ccccc1N1CCN(CCCNc2cc(=O)n(C)c(=O)n2C)CC1
inactive: outcome (HEK293) | outcome (HaCat [1]) | max response (KB-3-1) 10% and -5.34% and -7.87% | outcome (HACAT [3]) | outcome (HEK293T [4]) | Potency (MCC-13) | Potency (MCC-26) | Potency (MKL-1) | Potency (MKL-2) | outcome (NIH3T3 [5]) | Potency (UISO) | Potency (WaGa) | Potency (C33A) | Potency (CASKI) | Potency (Es-2) | Potency (HeLa) | Potency (Hek293T [6]) | Potency (JEG-3)

O=C1c2ccccc2-[n+]2ccc3c([nH]c4ccccc43)c21
active: Potency (HEK293) 2.64 µM | Potency (HaCat [1]) 1.32 µM | Potency (KB-3-1) 2.96 µM | Potency (MCC-13) 3.32 µM | Potency (MCC-26) 7.43 µM | Potency (MKL-1) 1.05 µM | Potency (MKL-2) 3.32 µM | Potency (UISO) 0.662 µM | Potency (WaGa) 2.35 µM

CCN(CC)CCOC(=O)c1ccc(N)cc1
inactive: outcome (HEK293) | outcome (HaCat [1]) | max response (KB-3-1) 14% | outcome (HACAT [3]) | outcome (HEK293T [4]) | Potency (MCC-13) | Potency (MKL-1) | Potency (MKL-2) | Potency (UISO) | Potency (WaGa) | Potency (C33A) | Potency (CASKI) | Potency (Es-2) | Potency (HeLa) | Potency (Hek293T [6]) | Potency (JEG-3)

CN(C)C1CCN(C(=O)c2ccc(NC(=O)Nc3nc(N4CCOCC4)nc(N4CCOCC4)n3)cc2)CC1
active: Potency (HEK293) 0.142 µM | Potency (HaCat [1]) 0.252 µM | Potency (KB-3-1) 0.0502 µM | Potency (MCC-26) 0.833 µM | Potency (MKL-1) 0.132 µM | Potency (MKL-2) 0.296 µM | Potency (UISO) 0.0264 µM | Potency (WaGa) 0.105 µM | Potency (C33A) 0.178 µM | Potency (CASKI) 0.141 µM | Potency (Es-2) 0.794 µM | Potency (HeLa) 0.794 µM | Potency (Hek293T [6]) 0.891 µM

CCNc1cc(NC2CCC(O)CC2)nc(Nc2ccc3c(ccn3Cc3ccccc3)c2)n1 (stereo not drawn)
inactive: outcome (HaCat [1]) | outcome (NIH3T3 [2]) | outcome (HACAT [3]) | Potency (MCC-13) | Potency (MCC-26) | Potency (MKL-1) | outcome (NIH3T3 [5]) | Potency (UISO) | Potency (WaGa)
active: Potency (HEK293) 20.9 µM

CC(=O)Nc1ccc([C@H](C)C(=O)Nc2ncc(C(C)C)s2)cc1
inactive: Potency (CAOV3) | Potency (JEG-3)
active: Potency (HEK293) 4.69 µM and 4.11 µM | Potency (HaCat [1]) 10.5 µM and 18.4 µM | Potency (KB-3-1) 5.17 µM | Potency (MKL-2) 9.35 µM | Potency (UISO) 7.43 µM | Potency (C33A) 20 µM | Potency (Es-2) 14.1 µM | Potency (Hek293T [6]) 15.8 µM

Cc1ccc([C@@H]2O[C@H](CO)[C@@H](O)[C@H](O)[C@@H]2O)cc1Cc1ccc(-c2ccc(F)cc2)s1
active: Potency (HEK293) 14.8 µM
inactive: outcome (HaCat [1]) | outcome (KB-3-1) | outcome (HACAT [3]) | Potency (MCC-13) | Potency (MCC-26) | Potency (MKL-1) | Potency (MKL-2) | outcome (NIH3T3 [5]) | Potency (UISO) | Potency (WaGa)

CC(=O)N(C)C1(c2ccccc2)CCN(CCC[C@]2(c3ccc(Cl)c(Cl)c3)CCCN(C(=O)c3ccccc3)C2)CC1
inactive: Potency (MCC-13) | Potency (MCC-26) | Potency (MKL-1) | Potency (WaGa)
active: Potency (HEK293) 662 nM and 18.4 µM | Potency (HaCat [1]) 2.35 µM and 20.6 µM | Potency (KB-3-1) 0.372 µM | Potency (MKL-2) 20.9 µM | Potency (CASKI) 22.4 µM

CS(=O)(=O)N(Cc1ccco1)CC(O)Cn1c2ccccc2c2ccccc21 (stereo not drawn)
inactive: max response (HaCat [1]) -8.74% | outcome (HaCat [1]) | max response (KB-3-1) -4.93% and 3.15% | max response (NIH3T3 [2]) -17.4% and 0.438% | outcome (HACAT [3]) | Potency (MCC-13) | Potency (MCC-26) | Potency (MKL-1) | Potency (MKL-2) | Potency (WaGa) | Potency (C33A) | Potency (CASKI) | Potency (Es-2) | Potency (HeLa) | Potency (Hek293T [6]) | Potency (JEG-3)

Oc1ccc(C2=Cc3ccc(O)cc3OC2)cc1
active: Potency (HEK293) 9.35 µM | Potency (KB-3-1) 16.6 µM | Potency (NIH3T3 [2]) 7.43 µM | Potency (MCC-13) 10.5 µM | Potency (MCC-26) 20.9 µM | Potency (MKL-1) 2.96 µM | Potency (WaGa) 2.35 µM

O=c1cc(-c2ccccc2)oc2cc(O)cc(O)c12
inactive: Potency (MCC-13) | Potency (MCC-26) | Potency (MKL-1) | Potency (MKL-2) | Potency (UISO) | Potency (WaGa)
active: Potency (HEK293) 8.33 µM

NC(=O)c1ccc2nc(-c3ccc(Oc4ccc(Cl)cc4)cc3)[nH]c2c1
inactive: max response (HaCat [1]) -0.499% | outcome (HaCat [1]) | max response (NIH3T3 [2]) -2.72% and -4.33% | outcome (HACAT [3]) | Potency (MCC-13) | Potency (MCC-26) | Potency (MKL-1) | Potency (CASKI) | Potency (Hek293T [6]) | Potency (JEG-3)

Oc1ccc(C2CCN(c3ccnc4ccccc34)CC2)cc1O
inactive: max response (HaCat [1]) -4.14% | max response (NIH3T3 [2]) -5.13% | Potency (MCC-13) | Potency (MCC-26) | Potency (UISO)
active: Potency (HEK293) 13.2 µM
